ALDH1A1 inh-1 = inhibitors of human aldehyde dehydrogenase 1A1; AID 1030; Potency, µM (highest dose often 75.3 µM), for the others: at the top dose activity, negative = inhibition, usual class: inhibitors; 220,000 compounds, 7.3% hits; P00352; Purified ALDH1A1, NADH fluorescence, propionaldehyde substrate;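 also: potency is read from the fitted curve at half-maximal effect; plate controls were no enzyme wells and a reference inhibitor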
LMNA splice mod = LMNA splicing modulation; HeLa LMNA splicing GFP/RFP minigene ratio, 48 h; Potency, µM (series often up to 46.1 µM), for the others: top-dose ratio change, negative = inhibition, hits mostly inhibitors; 200,000 compounds, 0.01% hits; AID 1487; active = well fitted inhibition curve with a large enough effect in the signal ratio, with a control signal flat, not every such curve was filed as active; inconclusive = small, poorly fitted or top-dose-only effect, or effect the other way, or a change in a side signal; the % refers to the signal ratio; also: potency is read from the fitted curve at half-maximal effect; % is scaled to controls: 0 for no effect and ±100 for the full control effect
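S3 HeLa cells stably expressing lamin A-EGFP splicing minigene plus DsRed2, 600 cells/well, 48 h compound exposure at 37C. Laser-scanning cytometry; analysed as GFP (500-530 nm)/RFP (575-640 nm) total intensity ratio; 0.5% DMSO vehicle.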
HTT ATP protect = Huntington cell model cytoprotection by ATP luminescence | PC12 HTT-Q103 induced, cytoprotection, ATP luminescence, 40 h | Potency, µM (doses to about 56.4 µM), for inactives: cytoprotection (ATP increase), most hits filed as activators | AID 1471 | 230,000 compounds, 0.14% hits; active = well fitted curve in the direction sought with a large enough effect; inconclusive = small, poorly fitted or top-dose-only effect, or another doubt; inactive = no such curve, though single readings can be large; an effect the other way counts as inactive or inconclusive; also: potency is read from the fitted curve at half-maximal effect; % of control where 0% means no effect; nearly all actives have a fitted effect of over 45% in size
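Cells were plated at 1500 per well in phenol red-free DMEM with 5% equine and 5% calf serum. Tebufenozide (100 nM final) and compounds were added, then ATPlite reagent, and luminescence was read.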
HttQ103 aggreg = inhibitors of mutant huntingtin aggregate formation in PC12 cells; PC12 HttQ103-GFP aggregates, Acumen cytometry, 40 h; Potency, µM (series often up to 46.1 µM), inactives show at the top dose activity change, negative = inhibition, hits mostly inhibitors; 220,000 compounds, 1.1% hits; active = well fitted curve in the direction sought with a large enough effect; inconclusive = small, poorly fitted or top-dose-only effect, or another doubt; inactive = no such curve, though single readings can be large; an effect the other way counts as inactive or inconclusive; also: potency is read from the fitted curve at half-maximal effect; % is scaled to controls: 0 for no effect and ±100 for the full control effect; nearly all actives have a fitted effect of over 60% in size
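Multiplexed with ATP-based cell death, this channel scores GFP aggregates in PC12 cells expressing inducible HTTex1-Q103-GFP. Induction used 100 nM tebufenozide; compounds were tested in concentration series.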
HPGD block = HPGD (human) dehydrogenase inhibition; P15428; purified HPGD, NADH fluorescence kinetic, PGE2 substrate; Potency, µM, without a hit: at the highest dose activity change, negative = inhibition, usual class: inhibitors; 150,000 compounds, 4.3% hits; AID 894; also: potency is read from the fitted curve at half-maximal effect; % is scaled to controls: 0 for no effect and ±100 for the full control effect
Target sequence (P15428 whole entry, looked up): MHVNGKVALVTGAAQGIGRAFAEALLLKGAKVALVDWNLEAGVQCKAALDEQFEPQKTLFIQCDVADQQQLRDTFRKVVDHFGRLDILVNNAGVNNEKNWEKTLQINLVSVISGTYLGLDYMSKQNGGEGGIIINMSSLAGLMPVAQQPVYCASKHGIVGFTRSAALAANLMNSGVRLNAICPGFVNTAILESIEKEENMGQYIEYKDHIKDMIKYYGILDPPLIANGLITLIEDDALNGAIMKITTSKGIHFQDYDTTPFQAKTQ
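NADH formation kinetics: reaction with 30 uM PGE2 and 1 mM NAD+ (final), 20 nM enzyme, Tris-HCl pH 8 with Tween 20, after 15 min compound preincubation at room temperature. Fluorescence change, last versus first of five reads.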
HPGD inh cf = human HPGD enzyme inhibition, confirmation. shares compounds with HPGD block. recombinant HPGD, NADH fluorescence, PGE2 substrate. Potency, µM (doses to about 57.1 µM), without a hit: top-dose activity change, negative = inhibition, most hits filed as inhibitors. 90 compounds, 90% hits. AID 2429; calls by dose curve
ALDH1A1 inh-2 = Blocks ALDH1A1 NADH production, follow-up; shares compounds with ALDH1A1 inh-1; purified ALDH1A1, NADH fluorescence, propionaldehyde/NAD+; Potency, µM (series often up to 57.1 µM), for inactives: at the top dose activity change, negative = inhibition, most hits filed as inhibitors; 90 compounds, 90% hits; AID 493210; calls by dose curve
* marks the source's active call; other numbers are inactive results; ? = inconclusive; . = not tested or not shown; [ ] = dose if it differs, or a comment. Compounds with a hit are over-represented: about 8.8% of the library has one in this group of screens. Unless noted, calls follow the shape of the dose curve; as a rule, active = well fitted inhibition curve with a large enough effect (not every such curve was filed as active); inconclusive = small, poorly fitted or top-dose-only effect, or another doubt; inactive = no such curve, though single readings can be large or run the other way.

SMILES	ALDH1A1 inh-1	LMNA splice mod	HTT ATP protect	HttQ103 aggreg	HPGD block	others
CCC(C)n1c(O)c(/C=N/Nc2ccccc2)c(=O)[nH]c1=S (configuration not stated)	3.5µM*	?	8%[10 µM]	-8%	-23%
Cc1ccc(-n2c(O)c(/C=C3/C(c4ccccc4)=Nc4ccccc43)c(=O)[nH]c2=O)cc1	25µM*	?	-53%[10 µM]	11µM*	.
O=c1[nH]c(=O)n(Cc2ccccc2)c(O)c1/C=C1\C=Nc2ccccc21	?	.	-1%[10 µM]	12%	.
CC(=O)N1CC[N+](C)(C)CC1	-2%	.	-35%	.	-21%
O=[N+]([O-])c1ccc(O[C@H]2O[C@@H](CO)[C@@H](O)[C@@H](O)[C@@H]2F)c([N+](=O)[O-])c1	.	.	-21%[1.9 µM]	.	.
C[C@@H](C(=O)O)c1ccc(-c2ccccc2)c(F)c1	0%	?	-8%	4%[20.6 µM]	28µM*
O=C(/C=C/c1ccccc1)C1C(=O)c2ccccc2C1=O	8%	?	-30%[1.9 µM]	?	-13%
CCC(=Nc1ccc(OC)cc1OC)c1c(O)[nH]c(=O)[nH]c1=O	-4%	-2%	-17%	-13%	25µM*
O=P1(NC2CCCC2)COc2ccccc2OC1	-9%	-7%	1%[10 µM]	-8%	0.071µM*	HPGD inh cf=0.16µM*
[N-]=[N+]=NCC(=O)c1c[nH]c(=O)[nH]c1=O	-6%[13.5 µM]	.	9%[10 µM]	.	-13%
N[C@H](Cn1ccc(=O)[nH]c1=O)C(=O)O	.	.	-20%[1.9 µM]	.	.
O=c1[nH]c(=S)n(C2CC2)c(O)c1/C=N/Nc1cccc2ccccc12	2.5µM*	-10%	-21%[10 µM]	2%	.
Cc1ccc(S(=O)(=O)NCC2CCC(C(=O)NCCCN3CCOCC3)CC2)cc1 (configuration not stated)	22µM*	2%	16%	6%	5%
Cc1cc(C=O)c(C)n1C1CCCCC1	22µM*	-2%	0%	9%[1.84 µM]	-7%
Cn1cc2c([N+](=O)[O-])cc([N+](=O)[O-])cc2n1	?	-4%[46 µM]	-42%	21%	.
CN1CCc2cc3c(cc2[C@@H]1[C@H]1OC(=O)c2c1ccc1c2OCO1)OCO3	.	.	2%	.	.
Clc1cccc(C(Cl)(Cl)Cl)n1	1%	.	-1%	.	-2%
O=P1(NCc2ccco2)COc2ccccc2OC1	0%	0%	-19%	11%	1µM*	HPGD inh cf=1µM*
O=C1C=CC(=O)c2c1ccc1c2ccc2ccccc21	0.32µM*	?	-1%[40.3 µM]	.	11µM*	ALDH1A1 inh-2=0.32µM*
C[C@@H]1O[C@H](O[C@H]2C[C@@H](O)[C@@]3(CO)[C@H]4[C@@H](O)C[C@]5(C)[C@@H](C6=CC(=O)OC6)CC[C@]5(O)[C@H]4CC[C@]3(O)C2)[C@@H](O)[C@H](O)[C@@H]1O	-1%[20.9 µM]	?	?	.	0%
CCCC[N+]12C3CC(C(CC)[C@H]1O)[C@@H]1C(O)C4(C[C@@H]12)c1ccccc1N(C)C34 (some centres not stated)	0%	.	-18%	.	-17%
Cc1c(O)c(O)cc2c1CC=C1[C@]3(C)CC[C@]4(C)CC[C@@](C)(C(=O)O)CC4[C@]3(C)CC[C@]12C (some centres not stated)	-5%	?	.	.	18µM*
N=C(N)n1cc(/C=N\N=C(N)N)cn1	-3%[13.5 µM]	.	-13%[10 µM]	.	-13%
CCCCn1c(=O)c(C=Nc2ccc(Cl)cc2)c(O)n(Cc2ccco2)c1=O	?	3%	-1%[10 µM]	6%	?
C[N+]1(C)CCc2cc3c(cc2[C@@H]1[C@@H]1OC(=O)c2c1ccc1c2OCO1)OCO3	.	.	6%[1.9 µM]	.	.
SMILES	ALDH1A1 inh-1	LMNA splice mod	HTT ATP protect	HttQ103 aggreg	HPGD block	others
COc1ccc(C2C(C(=O)N3CCC4(CC3)OCCO4)c3cc(OC)c(OC)cc3C(=O)N2C)cc1 (configuration not stated)	14µM*	-6%	4%[10 µM]	-17%	-16%
CCN1C[C@]2(COC(=O)c3ccccc3N3C(=O)C[C@H](C)C3=O)CC[C@H](OC)[C@@]34[C@@H]5C[C@H]6[C@H](OC)[C@H]5[C@](O)(C[C@@H]6OC)[C@@](O)([C@@H](OC)[C@@H]23)[C@@H]14	-3%	.	-8%	.	-4%
C=CCN1CCc2cccc3c2[C@@H]1Cc1ccc(O)c(O)c1-3	.	.	5%[1.9 µM]	.	.
CN(C)C(=S)SC(=S)N(C)C	3.5µM*	?	-97%	3.2µM*	-20%
CCOc1cc(C=C2C(=O)NC(=O)NC2=O)cc([N+](=O)[O-])c1O	28µM*	.	-3%[10 µM]	-3%[9.22 µM]	.
O=C1NC(=S)N(c2ccccc2F)C(=O)/C1=C\c1cccs1	20µM*	?	44%[10 µM]	?	7.9µM*
Cc1cc(OCc2ccc([N+](=O)[O-])cc2)c2c3c(c(=O)oc2c1)CCCC3	28µM*	1%	1%	2%	?
CCN1C(=O)NC(=O)/C(=C\c2ccc(N3CCOCC3)cc2OC)C1=O	?	11%	-4%	-8%	?

High-throughput results: PubChem, National Center for Advancing Translational Sciences (NCATS)
